This is an account of results in ChEMBL document CHEMBL1961873, “Compounds: GSK PKIS; Assays: Nanosyn kinase panel” (2012).

Test [1] deals with Mitogen-activated protein kinase 3 (Homo sapiens) (UniProt P27361). The settings on record: at 1 µM.
Test [2] addresses SRSF protein kinase 3 (Homo sapiens) (UniProt Q9UPE1). The following applies: at 0.1 µM.
Test [3] has the same target. The settings on record: at 1 µM.
Test [4] has as its target Mitogen-activated protein kinase 14 (Homo sapiens) (UniProt Q16539). The settings on record: at 0.1 µM.
For test [5] the target is unchanged. The following applies: at 1 µM.
Test [6] concerns the target Mitogen-activated protein kinase 11 (Homo sapiens) (UniProt Q15759). The following applies: at 0.1 µM.
For test [7] the target is unchanged. The following applies: at 1 µM.
Test [8] addresses T1, Mitogen-activated protein kinase 13 (Homo sapiens) (UniProt O15264).
T1 sequence (whole entry): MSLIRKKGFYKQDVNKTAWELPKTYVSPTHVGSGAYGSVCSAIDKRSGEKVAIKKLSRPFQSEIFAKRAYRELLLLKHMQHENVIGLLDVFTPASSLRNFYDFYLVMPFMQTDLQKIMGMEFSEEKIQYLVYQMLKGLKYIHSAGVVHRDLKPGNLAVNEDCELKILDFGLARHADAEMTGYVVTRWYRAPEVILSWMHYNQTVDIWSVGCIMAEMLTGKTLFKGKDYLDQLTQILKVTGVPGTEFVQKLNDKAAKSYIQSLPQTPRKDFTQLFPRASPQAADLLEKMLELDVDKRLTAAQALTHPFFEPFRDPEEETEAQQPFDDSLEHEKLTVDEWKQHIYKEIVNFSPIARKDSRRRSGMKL
The settings on record: at 0.1 µM.

Test [9] deals with T1, Mitogen-activated protein kinase 13 (Homo sapiens). The following applies: at 1 µM.
The target in test [10] is T2, Mitogen-activated protein kinase 12 (Homo sapiens) (UniProt P53778).
T2 sequence (whole entry): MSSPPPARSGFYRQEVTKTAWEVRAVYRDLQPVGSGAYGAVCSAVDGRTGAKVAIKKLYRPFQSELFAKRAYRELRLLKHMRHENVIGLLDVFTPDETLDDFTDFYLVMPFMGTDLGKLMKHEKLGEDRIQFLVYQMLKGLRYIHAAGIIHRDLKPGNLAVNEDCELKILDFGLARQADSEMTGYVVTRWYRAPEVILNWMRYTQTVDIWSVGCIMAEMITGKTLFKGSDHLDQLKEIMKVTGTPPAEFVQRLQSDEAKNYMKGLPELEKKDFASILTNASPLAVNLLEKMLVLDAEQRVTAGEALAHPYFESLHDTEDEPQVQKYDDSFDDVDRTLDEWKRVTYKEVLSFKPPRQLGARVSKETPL
The following applies: at 0.1 µM.

For test [11], the target named is T2, Mitogen-activated protein kinase 12 (Homo sapiens). The following applies: at 1 µM.
Test [12] deals with SRSF protein kinase 1 (Homo sapiens) (UniProt Q96SB4). The following applies: at 0.1 µM.
Test [13] has the same target. The following applies: at 1 µM.
Test [14] has as its target Phosphatidylinositol 4,5-bisphosphate 3-kinase catalytic subunit alpha isoform (Homo sapiens) (UniProt P42336). The following applies: at 0.1 µM.
For test [15] the target is unchanged. The following applies: at 1 µM.
Test [16] addresses T3, Phosphatidylinositol 4,5-bisphosphate 3-kinase catalytic subunit delta isoform (Homo sapiens) (UniProt O00329).
T3 sequence (whole entry): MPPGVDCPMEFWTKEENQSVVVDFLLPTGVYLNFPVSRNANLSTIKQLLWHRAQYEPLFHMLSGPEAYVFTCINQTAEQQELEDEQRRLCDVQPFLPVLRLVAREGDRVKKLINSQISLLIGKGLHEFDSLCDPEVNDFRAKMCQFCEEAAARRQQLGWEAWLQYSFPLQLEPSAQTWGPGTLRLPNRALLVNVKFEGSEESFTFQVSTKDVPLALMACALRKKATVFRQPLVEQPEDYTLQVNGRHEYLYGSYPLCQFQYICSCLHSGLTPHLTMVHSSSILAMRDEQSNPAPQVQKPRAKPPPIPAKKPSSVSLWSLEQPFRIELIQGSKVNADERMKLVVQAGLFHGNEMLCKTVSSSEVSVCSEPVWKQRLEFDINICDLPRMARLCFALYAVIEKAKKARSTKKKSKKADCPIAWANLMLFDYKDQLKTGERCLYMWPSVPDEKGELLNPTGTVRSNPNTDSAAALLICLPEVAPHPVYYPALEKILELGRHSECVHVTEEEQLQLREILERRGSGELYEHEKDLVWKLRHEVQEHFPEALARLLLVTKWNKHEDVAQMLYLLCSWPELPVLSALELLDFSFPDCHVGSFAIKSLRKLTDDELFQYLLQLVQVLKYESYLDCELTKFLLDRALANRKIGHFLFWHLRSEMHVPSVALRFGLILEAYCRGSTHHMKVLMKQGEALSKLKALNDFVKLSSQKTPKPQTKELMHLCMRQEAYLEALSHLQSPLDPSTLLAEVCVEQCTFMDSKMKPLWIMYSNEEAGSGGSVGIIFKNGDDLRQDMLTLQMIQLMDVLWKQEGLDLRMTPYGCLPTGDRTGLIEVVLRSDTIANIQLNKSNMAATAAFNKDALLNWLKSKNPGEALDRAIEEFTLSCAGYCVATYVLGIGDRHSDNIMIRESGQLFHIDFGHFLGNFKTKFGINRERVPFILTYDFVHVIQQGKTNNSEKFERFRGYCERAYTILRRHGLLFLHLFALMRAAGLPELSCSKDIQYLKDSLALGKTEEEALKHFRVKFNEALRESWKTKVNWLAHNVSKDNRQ
The settings on record: at 0.1 µM.

Test [17] has as its target T3, Phosphatidylinositol 4,5-bisphosphate 3-kinase catalytic subunit delta isoform (Homo sapiens). The following applies: at 1 µM.
Test [18] addresses Phosphatidylinositol 4-kinase beta (Homo sapiens) (UniProt Q9UBF8). The settings on record: at 0.1 µM.
Test [19] shares this target. The following applies: at 1 µM.
In test [20] the target is Sphingosine kinase 1 (Homo sapiens) (UniProt Q9NYA1). The following applies: at 0.1 µM.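 Note: mean percent inhibition of SPHK1 activity, measured within the GSK PKIS screening panel.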
Chain of Sphingosine kinase 1 (Homo sapiens) (Q9NYA1 whole entry): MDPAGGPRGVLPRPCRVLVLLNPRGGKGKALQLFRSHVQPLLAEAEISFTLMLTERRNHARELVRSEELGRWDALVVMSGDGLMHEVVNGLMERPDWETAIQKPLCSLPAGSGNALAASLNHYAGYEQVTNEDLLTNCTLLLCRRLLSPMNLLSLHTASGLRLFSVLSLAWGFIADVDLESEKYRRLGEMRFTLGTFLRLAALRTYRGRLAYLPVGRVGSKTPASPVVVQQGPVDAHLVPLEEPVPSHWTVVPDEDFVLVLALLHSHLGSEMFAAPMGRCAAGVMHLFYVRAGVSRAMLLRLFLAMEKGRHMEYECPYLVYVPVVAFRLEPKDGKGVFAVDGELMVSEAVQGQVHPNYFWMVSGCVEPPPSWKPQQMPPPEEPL

Chain of Mitogen-activated protein kinase 14 (Homo sapiens) (Q16539 whole entry): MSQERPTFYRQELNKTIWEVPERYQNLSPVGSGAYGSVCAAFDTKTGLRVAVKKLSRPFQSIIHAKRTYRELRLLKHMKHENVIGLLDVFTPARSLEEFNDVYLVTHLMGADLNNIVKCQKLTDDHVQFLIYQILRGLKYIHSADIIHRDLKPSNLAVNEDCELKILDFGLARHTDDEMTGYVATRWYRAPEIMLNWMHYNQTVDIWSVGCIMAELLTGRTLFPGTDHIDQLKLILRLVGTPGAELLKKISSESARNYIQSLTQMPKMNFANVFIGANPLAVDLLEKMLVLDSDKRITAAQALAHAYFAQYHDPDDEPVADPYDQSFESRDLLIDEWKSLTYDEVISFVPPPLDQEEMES
Chain of Mitogen-activated protein kinase 11 (Homo sapiens) (Q15759 whole entry): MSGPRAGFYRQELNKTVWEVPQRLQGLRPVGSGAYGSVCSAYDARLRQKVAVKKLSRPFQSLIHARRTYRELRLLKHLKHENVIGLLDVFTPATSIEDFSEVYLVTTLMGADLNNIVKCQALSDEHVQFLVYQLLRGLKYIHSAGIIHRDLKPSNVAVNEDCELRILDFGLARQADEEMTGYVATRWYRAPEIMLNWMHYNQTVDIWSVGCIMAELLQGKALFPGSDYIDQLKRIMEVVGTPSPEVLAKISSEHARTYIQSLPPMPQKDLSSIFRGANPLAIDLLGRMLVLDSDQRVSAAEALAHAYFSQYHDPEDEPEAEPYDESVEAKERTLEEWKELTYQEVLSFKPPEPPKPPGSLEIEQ
Chain of SRSF protein kinase 3 (Homo sapiens) (Q9UPE1 whole entry): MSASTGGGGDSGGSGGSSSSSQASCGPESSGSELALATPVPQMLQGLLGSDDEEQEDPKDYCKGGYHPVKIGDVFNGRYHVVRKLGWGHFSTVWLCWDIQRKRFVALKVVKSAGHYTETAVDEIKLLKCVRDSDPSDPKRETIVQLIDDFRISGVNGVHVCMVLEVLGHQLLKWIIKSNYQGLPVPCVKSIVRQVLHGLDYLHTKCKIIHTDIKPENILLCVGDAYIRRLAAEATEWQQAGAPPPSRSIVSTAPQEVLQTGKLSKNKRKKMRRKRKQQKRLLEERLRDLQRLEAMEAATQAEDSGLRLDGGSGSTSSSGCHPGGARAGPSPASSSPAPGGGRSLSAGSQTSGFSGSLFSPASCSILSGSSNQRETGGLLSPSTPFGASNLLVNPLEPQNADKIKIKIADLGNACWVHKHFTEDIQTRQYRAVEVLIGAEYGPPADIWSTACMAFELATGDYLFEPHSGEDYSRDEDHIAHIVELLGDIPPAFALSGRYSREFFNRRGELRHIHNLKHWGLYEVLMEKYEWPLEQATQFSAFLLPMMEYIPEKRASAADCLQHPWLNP
Chain of Phosphatidylinositol 4-kinase beta (Homo sapiens) (Q9UBF8 2-816 limits assumed): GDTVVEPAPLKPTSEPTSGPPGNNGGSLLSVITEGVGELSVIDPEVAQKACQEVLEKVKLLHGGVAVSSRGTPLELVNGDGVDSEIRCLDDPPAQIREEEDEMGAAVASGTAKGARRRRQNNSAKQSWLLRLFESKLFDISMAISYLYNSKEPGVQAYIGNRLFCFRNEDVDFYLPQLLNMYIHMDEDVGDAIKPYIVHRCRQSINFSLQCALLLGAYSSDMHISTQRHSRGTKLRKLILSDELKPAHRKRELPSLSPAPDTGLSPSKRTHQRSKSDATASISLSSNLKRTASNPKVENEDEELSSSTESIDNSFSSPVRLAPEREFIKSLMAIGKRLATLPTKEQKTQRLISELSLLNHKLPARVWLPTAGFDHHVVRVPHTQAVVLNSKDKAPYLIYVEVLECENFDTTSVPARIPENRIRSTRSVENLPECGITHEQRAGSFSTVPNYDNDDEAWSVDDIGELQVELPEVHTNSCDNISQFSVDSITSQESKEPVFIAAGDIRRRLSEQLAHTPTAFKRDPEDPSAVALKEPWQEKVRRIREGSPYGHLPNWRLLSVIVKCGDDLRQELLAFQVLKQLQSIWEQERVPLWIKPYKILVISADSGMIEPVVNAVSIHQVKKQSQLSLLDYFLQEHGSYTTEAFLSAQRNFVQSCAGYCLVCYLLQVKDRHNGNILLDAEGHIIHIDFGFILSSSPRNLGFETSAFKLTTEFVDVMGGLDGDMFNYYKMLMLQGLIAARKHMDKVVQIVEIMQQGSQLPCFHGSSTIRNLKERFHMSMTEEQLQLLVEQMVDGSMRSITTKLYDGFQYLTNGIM
Chain of Mitogen-activated protein kinase 3 (Homo sapiens) (P27361 whole entry): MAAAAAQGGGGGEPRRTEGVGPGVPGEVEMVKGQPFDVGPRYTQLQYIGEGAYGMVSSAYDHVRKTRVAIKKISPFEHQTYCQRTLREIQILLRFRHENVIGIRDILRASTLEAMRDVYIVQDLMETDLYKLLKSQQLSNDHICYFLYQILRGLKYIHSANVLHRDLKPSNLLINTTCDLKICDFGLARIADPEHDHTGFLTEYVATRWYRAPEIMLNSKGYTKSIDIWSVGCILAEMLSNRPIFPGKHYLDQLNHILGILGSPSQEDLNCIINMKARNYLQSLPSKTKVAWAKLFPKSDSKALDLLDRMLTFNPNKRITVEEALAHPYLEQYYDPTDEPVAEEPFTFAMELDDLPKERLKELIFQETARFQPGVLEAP
Chain of Phosphatidylinositol 4,5-bisphosphate 3-kinase catalytic subunit alpha isoform (Homo sapiens) (P42336 whole entry, canonical isoform): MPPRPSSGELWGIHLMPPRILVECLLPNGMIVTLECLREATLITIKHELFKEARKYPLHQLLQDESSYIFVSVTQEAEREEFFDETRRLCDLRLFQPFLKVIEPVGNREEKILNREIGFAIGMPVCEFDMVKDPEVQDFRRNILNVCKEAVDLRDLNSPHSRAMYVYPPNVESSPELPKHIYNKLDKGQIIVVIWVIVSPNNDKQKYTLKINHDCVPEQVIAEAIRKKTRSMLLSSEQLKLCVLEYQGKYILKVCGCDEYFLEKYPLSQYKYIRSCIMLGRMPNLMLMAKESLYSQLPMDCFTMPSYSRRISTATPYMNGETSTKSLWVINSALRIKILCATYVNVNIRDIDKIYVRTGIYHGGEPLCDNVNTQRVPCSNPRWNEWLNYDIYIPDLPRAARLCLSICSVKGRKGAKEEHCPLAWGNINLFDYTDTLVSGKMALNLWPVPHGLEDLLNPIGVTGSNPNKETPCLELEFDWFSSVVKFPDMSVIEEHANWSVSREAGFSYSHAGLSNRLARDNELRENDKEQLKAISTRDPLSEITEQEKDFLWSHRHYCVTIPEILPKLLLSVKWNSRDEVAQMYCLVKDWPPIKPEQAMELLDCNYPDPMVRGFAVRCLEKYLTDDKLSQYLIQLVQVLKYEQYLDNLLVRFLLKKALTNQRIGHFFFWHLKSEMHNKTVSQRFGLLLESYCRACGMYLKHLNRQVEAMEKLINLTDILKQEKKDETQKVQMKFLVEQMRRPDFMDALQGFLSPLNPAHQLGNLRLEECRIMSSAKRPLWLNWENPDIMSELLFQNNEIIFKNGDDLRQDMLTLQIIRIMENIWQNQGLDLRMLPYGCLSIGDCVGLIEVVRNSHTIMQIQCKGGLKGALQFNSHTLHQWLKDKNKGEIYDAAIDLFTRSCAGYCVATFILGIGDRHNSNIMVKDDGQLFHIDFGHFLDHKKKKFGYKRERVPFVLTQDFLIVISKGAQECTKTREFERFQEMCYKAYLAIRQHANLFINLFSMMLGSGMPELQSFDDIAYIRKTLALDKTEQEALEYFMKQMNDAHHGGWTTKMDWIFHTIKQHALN
Chain of SRSF protein kinase 1 (Homo sapiens) (Q96SB4 whole entry): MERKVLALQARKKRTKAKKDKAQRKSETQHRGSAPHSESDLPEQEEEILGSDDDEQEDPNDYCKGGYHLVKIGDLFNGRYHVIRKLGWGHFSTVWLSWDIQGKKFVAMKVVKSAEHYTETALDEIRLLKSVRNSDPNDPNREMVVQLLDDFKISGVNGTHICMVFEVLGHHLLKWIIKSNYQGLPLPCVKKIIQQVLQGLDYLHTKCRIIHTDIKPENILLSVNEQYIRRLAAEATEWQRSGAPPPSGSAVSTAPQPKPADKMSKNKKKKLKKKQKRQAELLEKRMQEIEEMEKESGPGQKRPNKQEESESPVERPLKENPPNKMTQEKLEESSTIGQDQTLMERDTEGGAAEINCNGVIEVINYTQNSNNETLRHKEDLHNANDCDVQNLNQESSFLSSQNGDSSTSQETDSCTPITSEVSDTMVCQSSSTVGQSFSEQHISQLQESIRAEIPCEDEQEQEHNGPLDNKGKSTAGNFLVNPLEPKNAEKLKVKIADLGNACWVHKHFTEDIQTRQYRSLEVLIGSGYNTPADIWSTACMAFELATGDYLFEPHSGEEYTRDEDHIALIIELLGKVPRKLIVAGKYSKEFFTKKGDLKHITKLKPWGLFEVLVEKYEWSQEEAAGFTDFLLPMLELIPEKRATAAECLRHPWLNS

As for `CS(=O)(=O)Nc1ccc(N/C=C2\C(=O)Nc3ccccc32)cc1`, the inhibition in test [1] was -3.47%; in [2], 1.49%; in [3] it was 0.17%; in [4] it was -4.68%; in [5] it was -2.23%; in test [6] it was -0.39%. Also, the inhibition was 3.42% in test [7]; -3.94% in [8]; -3.87% in [9]; -2.29% in test [10]; -0.19% in test [11]; 1.24% in test [12]. In addition, the inhibition is 1.9% in [13]; -2.27% in test [14]; -1.98% in [15]; -1.26% in [16]; -0.45% in [17]; -4.55% in [18]. Moreover, the inhibition in [19] was -0.72%; in test [20], -0.88%.
Turning to `CCCN1CCC(Oc2cc(Nc3nc(Nc4cccc(F)c4C(N)=O)c4cc[nH]c4n3)c(OC)cc2Cl)CC1`, the inhibition turned out to be 2.9% in test [1]; 0.09% in [2]; 3.91% in [3]; 0.2% in test [4]; 3.85% in [5]; 0.2% in [6]. For the same compound, the inhibition in [7] is 0.06%; in test [8], 0.04%; in [9] it was -0.16%; in [10] it was -0.75%; in test [11] it was 0.42%; in [12], -0.3%. Further, the inhibition is -0.85% in test [13]; -1.23% in test [14]; -1.07% in test [15]; -0.45% in test [16]; 0.08% in test [17]; 3.96% in [18]. Moreover, the inhibition is -2.71% in test [19] and 0.48% in [20].
On to `COc1ccc(-c2coc3ncnc(N)c23)cc1`, for which the inhibition is 2.51% in test [1]; -0.31% in [2]; -3.44% in [3]; 4.37% in test [4]; 13.4% in [5]; 4.69% in test [6]. Moreover, the inhibition in test [7] is 7.25%; in test [8], 1.38%; in test [9], 5.26%; in [10], 1.11%; in test [11] it was 2.95%; in test [12], -2.53%. The inhibition in [13] is -4.3%; in [14], 3.88%; in test [15], 8.12%; in test [16], 2.89%; in test [17], 11.6%; in test [18] it was 2.15%. Moreover, the inhibition in [19] was -0.74%; in test [20], -2.41%.
For the compound `COc1cc2ncn(-c3cc(OCc4ccccc4Cl)c(C(N)=O)s3)c2cc1OC`, the inhibition in test [1] was 1.75%; in [2], -0.61%; in [3] it was -1.33%; in [4], 2.7%; in test [5] it was 18.4%; in test [6], 1.39%. For the same compound, the inhibition in test [7] was 4.07%; in [8], 0.95%; in [9], 0.78%; in test [10] it was 1.88%; in test [11] it was 0.85%; in test [12], -1.26%. Moreover, the inhibition was -1.23% in test [13]; 0.86% in test [14]; 19.6% in [15]; 0.19% in [16]; 18.4% in [17]; -5.9% in [18]. In addition, the inhibition in test [19] was determined as 1.54%; in test [20], 2.8%.
For `O=C1NC(=O)C(N2CCc3ccccc32)=C1c1ccc(Cl)cc1`, the inhibition in [1] is 2.62%; in test [2], 1.04%; in test [3], -0.52%; in test [4], 3.97%; in test [5], 8.43%; in test [6] it was 5.07%. In addition, the inhibition is 4.84% in test [7]; 1.06% in test [8]; 5.95% in test [9]; 3.98% in test [10]; 3.35% in test [11]; -1.77% in test [12]. For the same compound, the inhibition in test [13] is -3.78%; in test [14] it was 4.21%; in test [15], 6.29%; in test [16], 3.6%; in [17], 5.56%; in test [18] it was -1.76%. In [19], the inhibition is -1.34%.
`O=C1NC(=O)C(c2ccccc2Cl)=C1Nc1cccc(O)c1`: the inhibition in test [1] worked out at 1.29%; in test [2] it was 1.93%; in test [3] it was 4.52%; in [4], 2.48%; in [5], 4.36%; in test [6] it was 2.37%. In addition, the inhibition in test [7] is 0.91%; in test [8] it was 1.98%; in test [9], 4.14%; in [10] it was 5.33%; in test [11], 0.99%; in [12], -0.74%. Also, the inhibition worked out at 1.37% in test [13]; 1.03% in test [14]; 1.86% in test [15]; 2.66% in [16]; 3.71% in [17]; 1.19% in [18]. The figures for the inhibition in test [19] and in [20] were -2.78% and -1.24%, respectively.

One may read the inhibition as the change of the read-out against control, counted positive when it falls.
